Measurements reported in PubChem BioAssay (NCI).
About 83,000 compounds went through this panel and 20% of them were active in at least one assay; those are over-represented in the sample as a whole.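 How to read the values: 0–100, growth inhibition (40 = 60% inhibited); 0, no net growth; -100 to 0, cell death (-40 = 40% of starting cells died; -100 = all dead).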 Unmarked numbers belong to inactive results. Activity calls are given as the source filed them. How the source made its calls: active means growth percent below 10; inactive means the rest.

How the values were obtained:
Test in all cases: NCI-60 one-dose screen, 48 h (100 = growth as untreated, 0 = no growth, -100 = all killed)
Details in all cases: 10 µM unless noted
[1] = test system: NCI-H23 lung
[2] = test system: NCI-H226 lung
[3] = test system: NCI-H322M lung
[4] = test system: HOP-62 NSCLC
[5] = test system: NCI-H460 lung
[6] = test system: NCI-H522 lung
[7] = test system: A549/ATCC NSCLC
[8] = test system: 786-0 renal
[9] = test system: COLO 205 colon
[10] = test system: DU-145 prostate
[11] = test system: K-562 leukemia
[12] = test system: MALME-3M melanoma
[13] = test system: MDA-MB-231 breast
[14] = test system: RXF 393 renal
[15] = test system: SF-268 CNS
[16] = test system: SF-295 CNS
[17] = test system: SF-539 CNS
[18] = test system: UACC-257 melanoma
[19] = test system: M14 melanoma

O=C1CN(c2ccccc2)C(=O)C1C(=O)Nc1ccc(Cl)c(Cl)c1 (stereo unspecified)
growth [1]: 31.2% [100 µM]
growth [2]: 41.6% [100 µM]
growth [3]: 19.6% [100 µM]
growth [4]: 9.46% [100 µM] (active)
growth [5]: -2.82% [100 µM] (active)
growth [6]: 8.5% [100 µM] (active)
growth [7]: 16.2% [100 µM]
growth [8]: 0.0265% [100 µM] (active)
growth [9]: -23.1% [100 µM] (active)
growth [10]: 38.9% [100 µM]
growth [11]: 20.1% [100 µM]
growth [12]: -11.7% [100 µM] (active)
growth [13]: 27.2% [100 µM]
growth [14]: 34.7% [100 µM]
growth [15]: 31.2% [100 µM]
growth [16]: 0.977% [100 µM] (active)
growth [17]: -9.88% [100 µM] (active)
growth [18]: 16.2% [100 µM]
growth [19]: 28.8% [100 µM]

Cc1nn(-c2ccc(Cl)cc2)c(=O)n1CCn1cnc2ccccc21
growth [1]: 96.2%
growth [2]: 103%
growth [3]: 96.8%
growth [4]: 101%
growth [5]: 107%
growth [7]: 106%
growth [8]: 87.4%
growth [9]: 118%
growth [10]: 114%
growth [11]: 97.1%
growth [12]: 109%
growth [13]: 111%
growth [14]: 107%
growth [15]: 107%
growth [16]: 82.8%
growth [17]: 101%
growth [18]: 103%
growth [19]: 96.7%

Cc1cccc2c1NC(=O)[C@@]21[C@H](C(=O)c2ccccc2)[C@]2(C(=O)Nc3ccccc32)[C@H]2CCCN21
growth [1]: 38.4% [100 µM]
growth [2]: 13% [100 µM]
growth [3]: 48.8% [100 µM]
growth [4]: 4.33% [100 µM] (active)
growth [5]: 12.3% [100 µM]
growth [6]: 17% [100 µM]
growth [7]: 15% [100 µM]
growth [8]: 15.3% [100 µM]
growth [9]: 33.1% [100 µM]
growth [10]: 40% [100 µM]
growth [11]: 30.4% [100 µM]
growth [13]: 14.5% [100 µM]
growth [14]: -23.9% [100 µM] (active)
growth [15]: 34.3% [100 µM]
growth [16]: 23.7% [100 µM]
growth [17]: 6.13% [100 µM] (active)
growth [19]: 46.1% [100 µM]

CN1CCN(CCOc2ccc(-c3cnc4c(-c5cccc(F)c5)cnn4c3)cc2)CC1
growth [1]: 62.6%
growth [2]: 109%
growth [3]: 89.8%
growth [4]: 90%
growth [5]: 1.99% (active)
growth [6]: 82%
growth [7]: 49.4%
growth [8]: 57%
growth [9]: 32.4%
growth [10]: 71.8%
growth [11]: -33.6% (active)
growth [12]: 60.6%
growth [13]: 47.7%
growth [14]: 66.3%
growth [15]: 80.4%
growth [16]: 79.6%
growth [17]: 70.6%
growth [18]: 67.1%
growth [19]: 2.02% (active)

O=C(N/N=C\c1ccccc1O)C1CC1
growth [1]: 116%
growth [2]: 104%
growth [3]: 88.8%
growth [4]: 105%
growth [5]: 115%
growth [6]: 98.1%
growth [7]: 102%
growth [8]: 105%
growth [9]: 109%
growth [10]: 108%
growth [11]: 113%
growth [13]: 103%
growth [14]: 112%
growth [15]: 98.7%
growth [16]: 110%
growth [17]: 110%
growth [18]: 94.7%
growth [19]: 109%

O=C1C(Cl)=C(Nc2ccc(S(=O)(=O)c3ccc(NC4=C(Cl)C(=O)c5ccccc5C4=O)cc3)cc2)C(=O)c2ccccc21
growth [1]: -12.9% (active)
growth [2]: 91.2%
growth [3]: 64.5%
growth [4]: 36.1%
growth [5]: 37.2%
growth [6]: -67.4% (active)
growth [7]: 74%
growth [8]: 26.4%
growth [9]: -54.9% (active)
growth [10]: -15.1% (active)
growth [11]: 8.57% (active)
growth [12]: -48.5% (active)
growth [13]: 45.4%
growth [14]: -96% (active)
growth [15]: -56.3% (active)
growth [16]: 34.1%
growth [17]: 1.36% (active)
growth [18]: -81.3% (active)
growth [19]: -57.6% (active)

O=C1CNCCN1
growth [1]: 96.4%
growth [2]: 97.1%
growth [3]: 106%
growth [4]: 114%
growth [5]: 105%
growth [6]: 90.9%
growth [7]: 93.4%
growth [8]: 100%
growth [9]: 122%
growth [10]: 107%
growth [11]: 101%
growth [12]: 104%
growth [13]: 97.9%
growth [14]: 98.5%
growth [15]: 107%
growth [16]: 97.4%
growth [17]: 95.8%
growth [19]: 105%

C=C(C)[C@@H]1CC[C@]2(C)[C@H](CC=C3[C@@H]4CC(C)(C)CC[C@]4(C=O)CC[C@]32C)[C@@]1(C)CCCN
growth [1]: 86.4%
growth [2]: 85.5%
growth [3]: 86.5%
growth [4]: 88.9%
growth [5]: 86.3%
growth [6]: 91.8%
growth [7]: 77.6%
growth [8]: 90.4%
growth [9]: -62.3% (active)
growth [10]: 93.3%
growth [11]: 1.54% (active)
growth [12]: 68.8%
growth [13]: 75.2%
growth [14]: 67.1%
growth [15]: 83.2%
growth [16]: 93.2%
growth [17]: 89.3%
growth [18]: 81%
growth [19]: 63.9%

O=[N+]([O-])c1cccc(/C=N\Nc2ccccc2)c1
growth [1]: 88.5%
growth [2]: 70.1%
growth [3]: 81.1%
growth [4]: 84%
growth [5]: 77.1%
growth [6]: 54.9%
growth [7]: 67.4%
growth [8]: 74.4%
growth [9]: 85.4%
growth [10]: 80.2%
growth [11]: 16.6%
growth [13]: 55.7%
growth [14]: 101%
growth [15]: 62.5%
growth [16]: 49.2%
growth [17]: 96.7%
growth [18]: 95.3%
growth [19]: 33.7%

C=C1C(=O)O[C@H]2[C@H]1CC/C(COC(=O)N[C@H](Cc1c[nH]c3ccccc13)C(=O)OC)=C\CC[C@@]1(C)O[C@@H]21
growth [1]: 68.8%
growth [2]: 85.6%
growth [3]: 86.3%
growth [4]: 64.6%
growth [5]: 64%
growth [6]: -71.4% (active)
growth [7]: 82.4%
growth [8]: -56.3% (active)
growth [9]: -36.2% (active)
growth [10]: 40.9%
growth [11]: 7.14% (active)
growth [12]: 4.76% (active)
growth [13]: 26.8%
growth [14]: -25.5% (active)
growth [15]: 72.6%
growth [16]: 91.9%
growth [17]: 11.6%
growth [18]: 63.7%
growth [19]: 44.1%

CC(=O)O[C@H]1CC[C@]2(C)[C@H]3CC=C4[C@@H]5[C@H](C)[C@@H](C)CC[C@]5(C(=O)NCCNCCNCCN)CC[C@@]4(C)[C@]3(C)CC[C@H]2C1(C)C
growth [1]: 94.6%
growth [2]: 90.5%
growth [3]: 87.6%
growth [4]: 86.2%
growth [5]: 76.8%
growth [6]: 87.2%
growth [7]: 73.8%
growth [8]: 84.5%
growth [9]: 72.5%
growth [10]: 89.8%
growth [11]: 12%
growth [12]: 59.3%
growth [13]: 78%
growth [14]: 82.7%
growth [15]: 84.1%
growth [16]: 101%
growth [17]: 84.4%
growth [18]: 98%
growth [19]: 88.1%

C=C(C)[C@@H]1CC[C@]2(C(=O)NNC(=O)c3cccnc3)CC[C@]3(C)[C@H](CC[C@@H]4[C@@]5(C)CCCNC(C)(C)[C@@H]5CC[C@]43C)[C@@H]12
growth [1]: 84.4%
growth [2]: 83.2%
growth [3]: 101%
growth [4]: 84.9%
growth [5]: 95.9%
growth [7]: 71.6%
growth [8]: 94.8%
growth [9]: 20.6%
growth [10]: 91.3%
growth [11]: 1.18% (active)
growth [12]: 66.6%
growth [13]: 87%
growth [14]: 79.7%
growth [15]: 87%
growth [16]: 90.3%
growth [17]: 81.3%
growth [18]: 61.9%
growth [19]: 63.8%

C/C(=N\Nc1cc(C)c2cc(C)ccc2n1)c1ccccn1
growth [1]: 10.2%
growth [2]: -5.19% (active)
growth [3]: -9.38% (active)
growth [4]: 10.1%
growth [5]: -68.7% (active)
growth [6]: -93.5% (active)
growth [7]: 1.9% (active)
growth [8]: -73.3% (active)
growth [9]: -99.9% (active)
growth [10]: 21%
growth [11]: -40.8% (active)
growth [13]: -89.1% (active)
growth [14]: -88.2% (active)
growth [15]: -4.43% (active)
growth [17]: -92.4% (active)
growth [18]: -73.5% (active)
growth [19]: -82.9% (active)

COC(c1ccccc1)(c1ccccc1)c1ccccc1
growth [1]: 95.4%
growth [2]: 101%
growth [3]: 102%
growth [4]: 106%
growth [5]: 101%
growth [6]: 116%
growth [7]: 104%
growth [8]: 93%
growth [9]: 123%
growth [10]: 108%
growth [11]: 109%
growth [12]: 95.4%
growth [13]: 102%
growth [15]: 98.5%
growth [16]: 90.7%
growth [17]: 102%
growth [18]: 122%
growth [19]: 136%
